According to PubChem BioAssay (Tox21):
Several values for one entry are separate records, joined by “and”; a condition that tells them apart may be missing. Equal entries are not always repeated. Some compounds were tested as several samples or in several runs, with calls that do not always agree. Activity calls are given as the source filed them. A call without a number means that no potency is given here. Unless noted, calls follow the shape of the dose curve; as a rule, active = well fitted curve in the direction sought with a large enough effect in the repeat runs; inconclusive = weak or mixed curves; inactive = no such curve, though single readings can be large; an effect the other way counts as inactive or inconclusive.

Key:
[1] = qHTS assay for small molecules that induce genotoxicity in human embryonic kidney cells expressing luciferase-tagged ATAD5 (AID 651632); also: nearly all actives have a fitted effect of over 15% in size; also: potency is read from the fitted curve at half-maximal effect
Procedure, shortened: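 HEK293T cells carrying luciferase-tagged ATAD5 were given compound or DMSO vehicle and incubated 16 hr at 37C, 5% CO2. Luciferase activity was read after 30 min at room temperature with Amplite; a rise signals genotoxic stress.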

[2] = qHTS assay for small molecule agonists of the p53 signaling pathway - cell viability (AID 651633; calls by dose curve; also: nearly all actives have a fitted effect of over 30% in size; also: potency is read from the fitted curve at half-maximal effect)
Procedure, shortened: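 p53RE-bla cells were treated with compound for 16 hours at 37 C. Cytotoxicity was then measured as CellTiter-Glo luminescence after 30 min at room temperature.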

[3] = qHTS assay for small molecules that induce genotoxicity in human embryonic kidney cells expressing luciferase-tagged ATAD5 - cell viability (AID 651634; calls by dose curve; also: nearly all actives have a fitted effect of over 25% in size)
Procedure, shortened: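 HEK293T cells carrying luciferase-tagged ATAD5, 2,000 cells/well, exposed to compound for 15.5 hr at 37C. Viability read as live-cell protease activity by CellTiter-Fluor fluorescence after 30 min at 37C.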

[4] = qHTS assay for small molecule disruptors of the mitochondrial membrane potential - cell viability (AID 720634; calls by dose curve; also: nearly all actives have a fitted effect of over 20% in size; also: potency is read from the fitted curve at half-maximal effect)
Procedure, shortened: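 HepG2 cells, 2,000 per well, attached overnight, then treated 1 hr at 37 C, 5% CO2. Viability read as ATP by CellTiter-Glo luminescence after 30 min at room temperature. Read in the same wells as the m-MPI membrane-potential dye assay.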

[5] = qHTS assay to test for compound auto fluorescence at 590 nm (red) in HepG2 cells (AID 720674)
Procedure, shortened: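 Seeding: 2,000 HepG2 cells/well, MEM/10% FBS, overnight 37 C. Dosing: compound vs DMSO. Incubation: 1 hr, 37 C, 5% CO2. Read: fluorescence 540 ex/590 em, Rose Bengal sodium as red reference.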

[6] = qHTS assay to test for compound auto fluorescence at 535 nm (green) in HepG2 cells (AID 720675)
[7] = qHTS assay to test for compound auto fluorescence at 460 nm (blue) in HEK293 cells (AID 720678)
Procedure, shortened: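 Intrinsic compound fluorescence is recorded in live HEK293 cultures after overnight incubation at 37C, 5% CO2, using excitation 405 nm and emission 460 nm. Values are referenced to triamterene.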

[8] = qHTS assay to test for compound auto fluorescence at 590 nm (red) in HEK293 cells (AID 720679)
Procedure, shortened: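 Red autofluorescence, HEK293 cells: 2,000 cells/well; attach 4-5 hr 37C; add 23 nL cpd or DMSO; incubate o/n 37C 5% CO2; read Ex540/Em590; Rose Bengal sodium reference.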

[9] = qHTS assay to test for compound auto fluorescence at 460 nm (blue) in HEK293 cell free culture (AID 720681)
Procedure, shortened: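 Compounds were added to cell-free DMEM with 10% FBS and fluorescence read directly. The blue channel used 405 nm excitation and 460 nm emission, with triamterene as the reference fluorophore.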

[10] = qHTS assay to test for compound auto fluorescence at 535 nm (green) in HEK293 cell free culture (AID 720682)
Procedure, shortened: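 Measurement is a direct plate read of green fluorescence (485 nm in, 535 nm out) after compound addition to serum-supplemented DMEM lacking cells, with fluorescein used to express intensities.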

[11] = qHTS assay to test for compound auto fluorescence at 590 nm (red) in HEK293 cell free culture (AID 720683)
Procedure, shortened: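 Cell-free wells of DMEM with 10% FBS received compound, and intrinsic fluorescence was read at excitation/emission 540/590 nm. Values expressed as equivalence to Rose Bengal sodium.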

[12] = qHTS assay to test for compound auto fluorescence at 590 nm (red) in HepG2 cell free culture (AID 720684)
Procedure, shortened: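 Compounds are added to culture medium (MEM, 10% FBS) lacking cells, then fluorescence is read at excitation 540 nm, emission 590 nm, with Rose Bengal sodium as the equivalency standard.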

[13] = qHTS assay to test for compound auto fluorescence at 460 nm (blue) in HepG2 cell free culture (AID 720685)
Procedure, shortened: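 Compound (23 nL) or DMSO pinned into cell-free MEM with 10% FBS; blue fluorescence read at 405/460 nm excitation/emission, expressed as auto-fluorescence equivalency to triamterene.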

[14] = qHTS assay to test for compound auto fluorescence at 535 nm (green) in HepG2 cell free culture (AID 720686)
[15] = qHTS assay to test for compound auto fluorescence at 460 nm (blue) in HepG2 cells (AID 720687)
Procedure, shortened: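 HepG2 cells in MEM with 10% FBS, attached overnight at 37 C, were exposed to compound or DMSO for 1 hr at 37 C, 5% CO2. Blue fluorescence was read at 405/460 nm, with triamterene as reference fluorophore.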

[16] = target: Glucocorticoid receptor (Homo sapiens) (UniProt P04150); test: qHTS assay to identify small molecule agonists of the glucocorticoid receptor (GR) signaling pathway (AID 720691; active = well fitted activation curve with a large enough effect in the signal ratio in the repeat runs, not every such curve was filed as active; inconclusive = weak or mixed curves, or effect the other way; inactive = no such curve, though single readings can be large or run the other way; the % refers to the signal ratio); conditions: GR-bla HeLa, beta-lactamase reporter ratio, 18 h; activation: at 62.4 µM (top of the series)
Glucocorticoid receptor (Homo sapiens), sequence (P04150 whole entry, looked up): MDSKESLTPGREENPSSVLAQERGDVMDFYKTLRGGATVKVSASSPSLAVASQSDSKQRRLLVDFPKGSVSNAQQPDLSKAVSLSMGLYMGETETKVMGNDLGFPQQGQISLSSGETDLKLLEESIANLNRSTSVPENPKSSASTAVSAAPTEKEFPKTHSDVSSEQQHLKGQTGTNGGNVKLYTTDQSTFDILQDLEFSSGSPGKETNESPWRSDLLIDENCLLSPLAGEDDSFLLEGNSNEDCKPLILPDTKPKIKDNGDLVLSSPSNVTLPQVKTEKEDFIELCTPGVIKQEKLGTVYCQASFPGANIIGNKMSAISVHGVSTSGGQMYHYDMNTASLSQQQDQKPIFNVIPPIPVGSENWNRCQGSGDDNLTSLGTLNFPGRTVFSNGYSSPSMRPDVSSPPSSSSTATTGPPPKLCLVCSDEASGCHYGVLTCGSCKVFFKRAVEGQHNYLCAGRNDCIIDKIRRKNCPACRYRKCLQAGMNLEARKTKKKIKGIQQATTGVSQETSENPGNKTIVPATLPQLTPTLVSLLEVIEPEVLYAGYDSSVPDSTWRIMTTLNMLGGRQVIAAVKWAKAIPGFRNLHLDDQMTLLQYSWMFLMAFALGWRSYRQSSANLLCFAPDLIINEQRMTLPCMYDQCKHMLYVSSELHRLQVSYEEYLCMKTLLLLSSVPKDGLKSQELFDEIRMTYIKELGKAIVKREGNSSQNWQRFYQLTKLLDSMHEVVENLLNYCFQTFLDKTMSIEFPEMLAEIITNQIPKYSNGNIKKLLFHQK
Procedure, shortened: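 GR-bla HeLa cells carrying a GRE-driven beta-lactamase reporter, exposed to compounds for 18 h at 37 C. Reporter activation read as fluorescence after 2 h with LiveBLAzer B/G FRET substrate at room temperature.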

[17] = target: Glucocorticoid receptor (Homo sapiens) (UniProt P04150); test: qHTS assay to identify small molecule antagonists of the glucocorticoid receptor (GR) signaling pathway (AID 720692; active = well fitted inhibition curve with a large enough effect in the signal ratio in the repeat runs, not every such curve was filed as active; inconclusive = weak or mixed curves, or effect the other way; inactive = no such curve, though single readings can be large or run the other way; the % refers to the signal ratio; also: potency is read from the fitted curve at half-maximal effect)
Procedure, shortened: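 GR-bla HeLa cells carrying a GRE-driven beta-lactamase reporter received compound after 4 h plating, then dexamethasone (5 nM final). After 18 h at 37C, the FRET substrate was loaded for 2 h at room temperature and fluorescence read.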

[18] = qHTS assay for small molecule disruptors of the mitochondrial membrane potential (AID 720635); also: potency is read from the fitted curve at half-maximal effect
Procedure, shortened: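 HepG2 cells exposed to compound 1 hr at 37C, then Mito-MPS dye 30 min. Ratio read of aggregate (540/590 nm) versus monomer (490/535 nm) fluorescence.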

[19] = qHTS assay to test for compound auto fluorescence at 535 nm (green) in HEK293 cells (AID 720680)

BrCCCBr
Potency [1]: inactive
Potency [2]: inactive
Potency [3]: inactive
Potency [4]: inactive
outcome [5]: inactive
Potency [6]: inactive
Potency [7]: inactive
outcome [8]: inactive
Potency [9]: inactive
outcome [10]: inactive
outcome [11]: inactive
outcome [12]: inactive
Potency [13]: inactive
Potency [14]: inactive
Potency [15]: inactive
Potency [16]: inactive
Potency [17]: inactive

CN(C)C(=S)SSC(=S)N(C)C
Potency [1]: 19.1 µM (active)
Potency [2]: 29.8 µM (active) and 26.9 µM (active) and 27.3 µM (active)
Potency [4]: inactive
Potency [18]: 335 nM (active) and 30.2 µM (active) and 54.5 nM (active)
outcome [5]: inactive
Potency [6]: inactive
Potency [7]: inactive
outcome [19]: inactive
Potency [9]: inactive
outcome [10]: inactive
outcome [12]: inactive
Potency [13]: inactive
Potency [15]: inactive
activation [16]: -15.4% [inconclusive] (active) and -4.77% [inconclusive] (active)

ClC1(Cl)C2(Cl)C3(Cl)C4(Cl)C(Cl)(Cl)C5(Cl)C3(Cl)C1(Cl)C5(Cl)C24Cl (stereo not drawn)
Potency [1]: inactive
Potency [2]: inactive
Potency [3]: inactive
Potency [4]: inactive
outcome [5]: inactive
Potency [6]: inactive
Potency [7]: inactive
outcome [8]: inactive
outcome [19]: inactive
Potency [9]: inactive
outcome [10]: inactive
outcome [12]: inactive
Potency [13]: inactive
Potency [14]: inactive
Potency [15]: inactive
Potency [16]: inactive
Potency [17]: inactive

Oc1ccc([C@H]2CNCc3c2ccc(O)c3O)cc1O
Potency [1]: inactive
Potency [2]: inactive
Potency [4]: inactive
outcome [5]: inactive
Potency [6]: inactive
Potency [7]: inactive
outcome [8]: inactive
outcome [19]: inactive
Potency [9]: inactive
outcome [10]: inactive
outcome [11]: inactive
outcome [12]: inactive
Potency [13]: inactive
Potency [15]: inactive

O=S(=O)(O)F
Potency [1]: inactive
Potency [2]: inactive
Potency [4]: inactive
Potency [18]: inactive
Potency [6]: inactive
Potency [7]: inactive
outcome [8]: inactive
Potency [9]: inactive
outcome [11]: inactive
outcome [12]: inactive
Potency [14]: inactive
Potency [15]: inactive

[O]=[Cr](=[O])([OH])[O][Cr](=[O])(=[O])[OH]
Potency [1]: inactive
Potency [2]: 19.5 µM (active) [middle of 4 runs]
Potency [4]: inactive and 27.6 µM (active) and 30.6 µM (active)
Potency [18]: inactive and 13.8 µM (active) and 27.3 µM (active)
outcome [5]: inactive
Potency [6]: inactive
Potency [7]: inactive
outcome [8]: inactive
outcome [19]: inactive
Potency [9]: inactive
outcome [10]: inactive
outcome [11]: inactive
outcome [12]: inactive
Potency [14]: inactive
Potency [15]: inactive
Potency [17]: 3.08 µM (active)

O=S1OCC2C(CO1)C1(Cl)C(Cl)=C(Cl)C2(Cl)C1(Cl)Cl (stereo not drawn)
Potency [1]: inactive
Potency [2]: 68.7 µM (active) and 54.4 µM (active)
Potency [3]: inactive
outcome [5]: inactive
Potency [6]: inactive
Potency [7]: inactive
outcome [8]: inactive
outcome [19]: inactive
Potency [9]: inactive
outcome [12]: inactive
Potency [13]: inactive
Potency [14]: inactive
Potency [15]: inactive

COc1ccc(Cc2nccc3cc(OC)c(OC)cc23)cc1OC
Potency [1]: inactive
Potency [2]: inactive
Potency [4]: inactive
fluorescence, relative to Rose Bengal [5]: 0.593% [at 18.6 µM] (inactive)
fluorescence, % of fluorescein control [6]: 0.0156% [at 18.6 µM] (inactive)
fluorescence, % of triamterene [7]: -0.311% [at 18.6 µM] (inactive)
fluorescence, % of fluorescent control [8]: -0.0717% [at 18.6 µM] (inactive)
fluorescence, % of fluorescein [19]: -0.0425% [at 18.6 µM] (inactive)
fluorescence, % of fluorescent control [9]: -0.0156% [at 18.6 µM] (inactive)
activity change [10]: -0.0465% [at 18.6 µM] (inactive)
fluorescence, % of fluorescent control [11]: -0.0177% [at 18.6 µM] (inactive)
fluorescence, % of Rose Bengal [12]: -0.262% [at 18.6 µM] (inactive)
fluorescence, % of fluorescent control [13]: 0.0281% [at 18.6 µM] (inactive)
fluorescence, % of fluorescein control [14]: -0.0438% [at 18.6 µM] (inactive)
fluorescence, % of fluorescent control [15]: -0.0587% [at 18.6 µM] (inactive)
